Data taken from PubChem BioAssay AID1159580 (chemical genetic matrix, 2015).
Hit rate of the full screen: of about 5,500 compounds, about 2,000 (36%) were called active. Another 18% or so got no clear call; they are omitted. Rule as the data show it: active = normalized growth mostly below about 0.91 (no sharp cut-off); inconclusive = no clear call, values can overlap the other calls; inactive = mostly above about 0.92. The list shows a part of the results.

Assay: chemical genetic growth profiling, strain panel (AID 1159580);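 also: tested at 20 µM; growth read once vehicle control cultures reached saturation at 30 °C; 1 = growth at the plate median or of vehicle wells; lower values mean less growth of the strain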
Details: S. cerevisiae deletion strains, growth OD
[1] = locus YAL040C, strain CLN3, active compounds read low
[2] = locus YCL061C, strain MRC1 (second series), active compounds read low
[3] = locus YDR150W, strain NUM1, active compounds read low
[4] = locus YDR363W, strain ESC2, active compounds read low
[5] = locus YER002W, strain NOP16, active compounds read low
[6] = locus YGR078C, strain PAC10, active compounds read low
[7] = locus YGR229C, strain SMI1, active compounds read low
[8] = locus YJR075W, strain HOC1, active compounds read low
[9] = locus YMR263W, strain SAP30, active compounds read low
[10] = locus YMR307W, strain GAS1, active compounds read low
[11] = locus YNL128W, strain TEP1, active compounds read low
[12] = locus YNL153C, strain GIM3, active compounds read low
[13] = locus YNL175C, strain NOP13, active compounds read low
[14] = locus YNL197C, strain WHI3, active compounds read low
[15] = locus YNL224C, strain SQS1, active compounds read low
[16] = locus YOR083W, strain WHI5 (second series), active compounds read low
[17] = locus YPL055C, strain LGE1, active compounds read low
[18] = locus YPL241C, strain CIN2, active compounds read low
[19] = locus YDL101C, strain DUN1, active compounds read low
[20] = locus YHR030C, strain SLT2, active compounds read low
[21] = locus YNL322C, strain KRE1, active compounds read low
[22] = locus YAR019C, strain CDC15, active compounds read low
[23] = locus YBL105C, strain PKC1, active compounds read low
[24] = locus YBR135W, strain CKS1, active compounds read low
[25] = locus YBR136W, strain MEC1, active compounds read low
[26] = locus YBR160W, strain CDC28, active compounds read low
[27] = locus YDL017W, strain CDC7, active compounds read low
[28] = locus YDL028C, strain MPS1, active compounds read low
[29] = locus YDL108W, strain KIN28, active compounds read low
[30] = locus YDL132W, strain cdc53, active compounds read low
[31] = locus YDL214C, strain PRR2, active compounds read low
[32] = locus YDR052C, strain DBF4, active compounds read low
[33] = locus YDR054C, strain cdc34, active compounds read low
[34] = locus YDR226W, strain ADK1, active compounds read low
[35] = locus YDR477W, strain SNF1, active compounds read low
[36] = locus YER123W, strain YCK3, active compounds read low
[37] = locus YER133W, strain GLC7, active compounds read low
[38] = locus YFL009W, strain cdc4, active compounds read low
[39] = locus YFL029C, strain CAK1, active compounds read low
[40] = locus YFR003C, strain YPI1, active compounds read low
[41] = locus YFR019W, strain FAB1, active compounds read low
[42] = locus YFR028C, strain CDC14, active compounds read low
[43] = locus YGR040W, strain KSS1, active compounds read low
[44] = locus YGR052W, strain FMP48, active compounds read low
[45] = locus YGR092W, strain DBF2, active compounds read low
[46] = locus YHR079C, strain IRE1, active compounds read low
[47] = locus YHR082C, strain KSP1, active compounds read low
[48] = locus YHR205W, strain SCH9, active compounds read low
[49] = locus YIL147C, strain SLN1, active compounds read low
[50] = locus YJL095W, strain BCK1, active compounds read low
[51] = locus YJL128C, strain PBS2, active compounds read low
[52] = locus YJL157C, strain FAR1, active compounds read low
[53] = locus YJR016C, strain ILV3, active compounds read low
[54] = locus YJR066W, strain TOR1 (second series), active compounds read low
[55] = locus YJR066W, strain TOR1, active compounds read low
[56] = locus YKL048C, strain ELM1, active compounds read low
[57] = locus YKL067W, strain YNK1, active compounds read low
[58] = locus YKL101W, strain HSL1, active compounds read low
[59] = locus YKL193C, strain SDS22, active compounds read low
[60] = locus YKL203C, strain TOR2, active compounds read low
[61] = locus YLR113W, strain HOG1, active compounds read low
[62] = locus YLR133W, strain CKI1, active compounds read low
[63] = locus YLR403W, strain SFP1, active compounds read low
[64] = locus YML070W, strain DAK1, active compounds read low
[65] = locus YMR001C, strain CDC5, active compounds read low
[66] = locus YMR205C, strain PFK2 (second series), active compounds read low
[67] = locus YMR277W, strain FCP1, active compounds read low
[68] = locus YNL006W, strain LST8, active compounds read low
[69] = locus YNL020C, strain ARK1, active compounds read low
[70] = locus YNL161W, strain CBK1, active compounds read low
[71] = locus YNL183C, strain NPR1, active compounds read low
[72] = locus YNL207W, strain RIO2, active compounds read low
[73] = locus YNL222W, strain SSU72, active compounds read low
[74] = locus YNL307C, strain MCK1 (second series), active compounds read low
[75] = locus YOL078W, strain AVO1, active compounds read low
[76] = locus YOL136C, strain PFK27, active compounds read low
[77] = locus YOR061W, strain CKA2, active compounds read low
[78] = locus YOR119C, strain RIO1, active compounds read low
[79] = locus YOR231W, strain MKK1, active compounds read low
[80] = locus YOR329C, strain SCD5, active compounds read low
[81] = locus YPL031C, strain PHO85, active compounds read low
[82] = locus YPL153C, strain RAD53, active compounds read low
[83] = locus YPL204W, strain HRR25, active compounds read low
[84] = locus YPL209C, strain IPL1, active compounds read low
[85] = locus YPL256C, strain CLN2, active compounds read low
[86] = locus YPR025C, strain CCL1, active compounds read low
[87] = locus YPR106W, strain ISR1, active compounds read low
[88] = locus YPR111W, strain DBF20, active compounds read low
[89] = strain NNK1, active compounds read low
[90] = strain TSCII, active compounds read low

Measured: normalized growth

CCN(CC)CCOC(=O)c1cc(Cl)c(N)cc1OC
inactive: [1] 0.981 | [2] 1.01 | [3] 1 | [4] 1 | [5] 1.02 | [6] 1.01 | [7] 1.01 | [8] 1.01 | [9] 1 | [10] 1 | [11] 1 | [12] 1 | [13] 1 | [14] 1.01 | [15] 1 | [16] 1.01 | [17] 0.954 | [18] 1

COC(=O)c1ccc(Cl)cc1NS(=O)(=O)c1ccc(OC)c(OC)c1
inactive: locus YAL013W, strain DEP1, active compounds read low 1.01 | locus YBR229C, strain ROT2, active compounds read low 0.976 | [19] 0.987 | [3] 1.04 | locus YEL061C, strain CIN8, active compounds read low 1.01 | [6] 0.986 | [7] 1.02 | [20] 0.969 | locus YHR087W, strain rtc3, active compounds read low 1.02 | locus YJL187C, strain SWE1, active compounds read low 1 | locus YJR043C, strain POL32, active compounds read low 0.978 | [8] 0.984 | locus YKL190W, strain CNB1, active compounds read low 1.01 | locus YLR039C, strain RIC1, active compounds read low 0.934 | locus YLR058C, strain SHM2 (second series), active compounds read low 1.01 | locus YLR085C, strain ARP6, active compounds read low 1.01 | locus YLR262C, strain YPT6, active compounds read low 0.947 | locus YML094W, strain GIM5, active compounds read low 1.03 | locus YMR219W, strain ESC1, active compounds read low 1 | [9] 0.986 | [12] 0.996 | locus YNL298W, strain CLA4 (second series), active compounds read low 0.989 | [21] 1 | locus YNR030W, strain Alg12, active compounds read low 0.998 | [17] 0.966 | [18] 1.01 | locus YPR135W, strain CTF4, active compounds read low 0.999

COc1cc(Cl)ccc1N/N=C(/C#N)C(N)=O
active: [22] 0.106 | [23] 0.0965 | [24] 0.109 | [25] 0.104 | [26] 0.104 | [27] 0.0952 | [28] 0.111 | [19] 0.124 | [29] 0.114 | [30] 0.102 | [31] 0.116 | [32] 0.0987 | [33] 0.104 | [34] 0.103 | [35] 0.115 | [36] 0.112 | [37] 0.12 | [38] 0.109 | [39] 0.109 | [40] 0.0947 | [41] 0.112 | [42] 0.106 | [43] 0.112 | [44] 0.153 | [45] 0.11 | [20] 0.194 | [46] 0.214 | [47] 0.221 | [48] 0.0135 | [49] 0.107 | [50] 0.189 | [51] 0.103 | [52] 0.105 | [53] 0.0991 | [54] 0.112 | [55] 0.181 | [56] 0.128 | [57] 0.119 | [58] 0.106 | [59] 0.106 | [60] 0.116 | [61] 0.262 | [62] 0.111 | [63] 0.00868 | [64] 0.114 | [65] 0.108 | [66] 0.104 | [67] 0.106 | [68] 0.0981 | [69] 0.11 | [70] 0.106 | [71] 0.148 | [72] 0.107 | [73] 0.105 | [74] 0.12 | [75] 0.105 | [76] 0.115 | [77] 0.0994 | [78] 0.115 | [79] 0.231 | [80] 0.102 | [81] 0.107 | [82] 0.111 | [83] 0.117 | [84] 0.0959 | [85] 0.231 | [86] 0.107 | [87] 0.0943 | [88] 0.108 | [89] 0.0995 | [90] 0.107

Nc1cc(=O)[nH]c(N)n1
inactive: [1] 1.01 | [2] 0.991 | [3] 0.978 | [4] 0.953 | [5] 1.01 | [10] 0.981 | [11] 0.984 | [13] 1.01 | [14] 0.987 | [15] 1.01 | [21] 1 | [16] 1.02 | [18] 1.01

CC(C)(C)c1ccc(C(=N)SC(C(=O)C(F)(F)F)c2ccccc2)cc1 (stereo not given)
active: [20] 0.471 | [85] 0.846
inactive: [22] 0.987 | [23] 0.994 | [24] 0.994 | [25] 0.985 | [26] 0.994 | [27] 0.998 | [28] 0.989 | [19] 0.992 | [29] 0.987 | [30] 0.989 | [31] 0.916 | [32] 0.993 | [33] 0.986 | [34] 0.993 | [35] 0.865 | [36] 0.877 | [37] 0.942 | [38] 0.991 | [39] 0.982 | [40] 0.986 | [41] 0.884 | [42] 0.985 | [43] 0.894 | [44] 0.96 | [45] 0.887 | [46] 0.804 | [47] 0.766 | [48] 0.778 | [49] 0.992 | [50] 0.868 | [51] 1.02 | [52] 0.966 | [53] 0.995 | [54] 0.931 | [55] 0.859 | [56] 0.96 | [57] 0.951 | [58] 0.875 | [59] 0.986 | [60] 0.98 | [61] 0.901 | [62] 0.887 | [63] 0.89 | [64] 0.9 | [65] 0.983 | [66] 0.941 | [67] 0.993 | [68] 0.997 | [69] 0.884 | [70] 0.993 | [71] 0.863 | [72] 0.99 | [73] 0.989 | [74] 0.794 | [75] 0.994 | [76] 0.901 | [77] 0.885 | [78] 0.979 | [79] 0.938 | [80] 0.988 | [81] 0.872 | [82] 0.909 | [83] 0.905 | [84] 0.99 | [86] 0.995 | [87] 0.988 | [88] 0.977 | [89] 0.982 | [90] 0.985
